The values that follow come from ChEMBL document CHEMBL2218924, “A broad activity screen in support of a chemogenomic map for kinase signalling research and drug discovery” (Biochem J, 2013).

The target of test [1] is T1, Ephrin type-B receptor 1 (Homo sapiens) (UniProt P54762).
T1 sequence (whole entry): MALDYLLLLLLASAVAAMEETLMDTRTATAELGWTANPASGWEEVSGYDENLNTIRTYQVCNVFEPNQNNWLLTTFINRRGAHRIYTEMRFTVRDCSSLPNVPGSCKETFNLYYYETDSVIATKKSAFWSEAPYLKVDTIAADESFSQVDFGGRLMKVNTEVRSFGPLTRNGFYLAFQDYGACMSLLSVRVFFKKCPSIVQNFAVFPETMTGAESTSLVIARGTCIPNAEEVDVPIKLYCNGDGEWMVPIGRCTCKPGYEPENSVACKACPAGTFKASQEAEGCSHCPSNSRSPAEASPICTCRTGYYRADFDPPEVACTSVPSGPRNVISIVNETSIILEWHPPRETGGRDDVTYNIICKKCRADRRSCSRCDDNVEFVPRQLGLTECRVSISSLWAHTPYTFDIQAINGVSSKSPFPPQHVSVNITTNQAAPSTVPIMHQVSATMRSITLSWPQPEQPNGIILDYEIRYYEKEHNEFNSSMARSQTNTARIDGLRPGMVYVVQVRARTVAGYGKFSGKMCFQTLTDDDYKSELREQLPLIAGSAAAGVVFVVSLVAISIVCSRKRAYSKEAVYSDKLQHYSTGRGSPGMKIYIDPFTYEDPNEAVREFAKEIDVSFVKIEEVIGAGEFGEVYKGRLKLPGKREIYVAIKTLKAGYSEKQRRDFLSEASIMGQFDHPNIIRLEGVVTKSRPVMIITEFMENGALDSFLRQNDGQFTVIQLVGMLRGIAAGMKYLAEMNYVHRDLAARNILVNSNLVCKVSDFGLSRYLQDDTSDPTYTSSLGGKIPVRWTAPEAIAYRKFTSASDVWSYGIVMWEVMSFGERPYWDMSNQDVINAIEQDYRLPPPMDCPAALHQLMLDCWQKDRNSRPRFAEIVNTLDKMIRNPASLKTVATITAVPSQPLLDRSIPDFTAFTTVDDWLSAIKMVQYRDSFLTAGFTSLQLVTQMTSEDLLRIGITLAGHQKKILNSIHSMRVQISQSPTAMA
Particulars: at 10 µM; call rule not given here.

Test [2] concerns the target T2, Ephrin type-B receptor 3 (Homo sapiens) (UniProt P54753).
T2 sequence (whole entry): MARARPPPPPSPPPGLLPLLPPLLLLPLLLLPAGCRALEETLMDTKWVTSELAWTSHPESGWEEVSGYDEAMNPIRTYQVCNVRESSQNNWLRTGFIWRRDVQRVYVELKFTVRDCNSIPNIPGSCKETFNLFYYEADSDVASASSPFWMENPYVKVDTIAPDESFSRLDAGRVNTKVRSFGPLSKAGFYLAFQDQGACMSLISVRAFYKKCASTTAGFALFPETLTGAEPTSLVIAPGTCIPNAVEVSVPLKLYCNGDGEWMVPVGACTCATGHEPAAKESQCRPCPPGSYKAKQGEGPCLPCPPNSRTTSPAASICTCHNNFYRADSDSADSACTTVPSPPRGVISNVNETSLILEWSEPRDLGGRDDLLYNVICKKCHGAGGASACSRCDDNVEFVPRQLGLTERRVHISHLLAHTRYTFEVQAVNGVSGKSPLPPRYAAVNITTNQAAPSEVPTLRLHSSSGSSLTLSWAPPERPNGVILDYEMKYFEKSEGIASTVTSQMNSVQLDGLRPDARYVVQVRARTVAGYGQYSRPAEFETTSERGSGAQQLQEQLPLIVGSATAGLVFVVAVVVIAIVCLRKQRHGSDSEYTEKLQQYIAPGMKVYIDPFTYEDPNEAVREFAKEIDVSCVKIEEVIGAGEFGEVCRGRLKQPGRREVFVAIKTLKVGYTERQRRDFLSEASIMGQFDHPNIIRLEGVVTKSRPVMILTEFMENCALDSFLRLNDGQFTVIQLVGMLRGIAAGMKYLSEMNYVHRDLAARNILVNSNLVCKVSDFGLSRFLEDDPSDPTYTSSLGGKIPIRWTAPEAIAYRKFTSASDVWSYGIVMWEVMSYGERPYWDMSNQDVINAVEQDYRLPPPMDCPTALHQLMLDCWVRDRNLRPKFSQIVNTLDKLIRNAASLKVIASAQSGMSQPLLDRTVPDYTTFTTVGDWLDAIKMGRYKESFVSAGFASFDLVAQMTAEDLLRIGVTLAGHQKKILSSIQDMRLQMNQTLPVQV
Particulars: at 10 µM.

The target of test [3] is T3, Ephrin type-B receptor 4 (Homo sapiens) (UniProt P54760).
T3 sequence (whole entry): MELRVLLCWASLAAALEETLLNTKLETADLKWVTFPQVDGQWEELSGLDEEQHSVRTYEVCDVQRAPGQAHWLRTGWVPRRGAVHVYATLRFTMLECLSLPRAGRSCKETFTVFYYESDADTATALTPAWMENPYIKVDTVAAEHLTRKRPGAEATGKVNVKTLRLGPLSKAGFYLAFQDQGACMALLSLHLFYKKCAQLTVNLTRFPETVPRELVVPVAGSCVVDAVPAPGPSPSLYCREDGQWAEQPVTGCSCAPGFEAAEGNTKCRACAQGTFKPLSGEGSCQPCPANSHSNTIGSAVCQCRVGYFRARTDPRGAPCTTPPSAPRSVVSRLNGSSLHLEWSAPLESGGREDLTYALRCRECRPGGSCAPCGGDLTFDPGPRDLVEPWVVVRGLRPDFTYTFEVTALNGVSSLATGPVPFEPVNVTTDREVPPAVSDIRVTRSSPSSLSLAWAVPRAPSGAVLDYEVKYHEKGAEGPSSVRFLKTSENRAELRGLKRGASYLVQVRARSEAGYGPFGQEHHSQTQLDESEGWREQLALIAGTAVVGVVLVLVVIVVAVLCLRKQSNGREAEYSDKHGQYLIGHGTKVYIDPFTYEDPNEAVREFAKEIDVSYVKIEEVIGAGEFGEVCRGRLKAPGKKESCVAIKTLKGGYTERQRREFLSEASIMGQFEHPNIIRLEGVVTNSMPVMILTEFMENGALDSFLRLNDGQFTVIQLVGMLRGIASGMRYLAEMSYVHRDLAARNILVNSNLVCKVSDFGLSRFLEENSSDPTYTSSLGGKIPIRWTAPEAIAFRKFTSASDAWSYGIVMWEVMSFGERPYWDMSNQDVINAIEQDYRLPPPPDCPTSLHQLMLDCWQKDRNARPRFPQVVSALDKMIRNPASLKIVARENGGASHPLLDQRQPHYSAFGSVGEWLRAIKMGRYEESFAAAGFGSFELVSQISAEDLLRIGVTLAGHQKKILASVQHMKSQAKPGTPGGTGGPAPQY
The note with it: at 1 µM.

Test [4] has as its target T3, Ephrin type-B receptor 4 (Homo sapiens). Particulars: at 10 µM.
For test [5], the target named is Receptor tyrosine-protein kinase erbB-4 (Homo sapiens) (UniProt Q15303). Particulars: at 1 µM.
The target is the same in test [6]. The note with it: at 10 µM.
In test [7] the target is Focal adhesion kinase 1 (Homo sapiens) (UniProt Q05397). Particulars: at 1 µM.
In test [8] the target is T2, Ephrin type-B receptor 3 (Homo sapiens). Particulars: at 1 µM.
Test [9] has as its target T4, Ephrin type-B receptor 2 (Homo sapiens) (UniProt P29323).
T4 sequence (whole entry): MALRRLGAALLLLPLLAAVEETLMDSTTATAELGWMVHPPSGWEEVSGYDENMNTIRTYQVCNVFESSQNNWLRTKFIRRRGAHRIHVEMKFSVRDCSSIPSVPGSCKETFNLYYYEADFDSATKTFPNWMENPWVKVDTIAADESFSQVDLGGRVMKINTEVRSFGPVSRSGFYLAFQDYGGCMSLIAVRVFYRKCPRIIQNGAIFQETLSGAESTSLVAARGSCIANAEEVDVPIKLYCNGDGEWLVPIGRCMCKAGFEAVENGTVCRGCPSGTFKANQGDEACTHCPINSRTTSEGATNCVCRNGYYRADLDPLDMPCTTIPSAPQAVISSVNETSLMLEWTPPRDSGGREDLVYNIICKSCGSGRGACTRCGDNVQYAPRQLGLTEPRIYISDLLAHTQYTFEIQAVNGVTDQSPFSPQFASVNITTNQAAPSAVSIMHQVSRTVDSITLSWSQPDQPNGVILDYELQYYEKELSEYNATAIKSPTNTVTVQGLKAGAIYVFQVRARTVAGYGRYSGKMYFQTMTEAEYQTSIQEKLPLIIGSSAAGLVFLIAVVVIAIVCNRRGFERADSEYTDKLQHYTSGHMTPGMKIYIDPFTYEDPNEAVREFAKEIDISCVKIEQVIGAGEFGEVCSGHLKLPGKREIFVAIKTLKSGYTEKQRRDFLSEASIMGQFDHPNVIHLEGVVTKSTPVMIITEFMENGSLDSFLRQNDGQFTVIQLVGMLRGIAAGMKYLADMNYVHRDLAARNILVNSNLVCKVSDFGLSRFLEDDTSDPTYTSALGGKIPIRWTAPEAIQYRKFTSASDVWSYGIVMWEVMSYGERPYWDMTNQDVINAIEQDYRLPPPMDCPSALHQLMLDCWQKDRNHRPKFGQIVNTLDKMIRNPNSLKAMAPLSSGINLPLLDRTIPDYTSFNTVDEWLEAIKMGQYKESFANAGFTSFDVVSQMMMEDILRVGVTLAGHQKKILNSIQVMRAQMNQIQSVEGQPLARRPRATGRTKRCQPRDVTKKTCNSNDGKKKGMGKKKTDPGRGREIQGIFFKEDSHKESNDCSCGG
The note with it: at 1 µM.

The target in test [10] is T4, Ephrin type-B receptor 2 (Homo sapiens). Particulars: at 10 µM.

Chain of Focal adhesion kinase 1 (Homo sapiens) (Q05397 2-1052 limits assumed): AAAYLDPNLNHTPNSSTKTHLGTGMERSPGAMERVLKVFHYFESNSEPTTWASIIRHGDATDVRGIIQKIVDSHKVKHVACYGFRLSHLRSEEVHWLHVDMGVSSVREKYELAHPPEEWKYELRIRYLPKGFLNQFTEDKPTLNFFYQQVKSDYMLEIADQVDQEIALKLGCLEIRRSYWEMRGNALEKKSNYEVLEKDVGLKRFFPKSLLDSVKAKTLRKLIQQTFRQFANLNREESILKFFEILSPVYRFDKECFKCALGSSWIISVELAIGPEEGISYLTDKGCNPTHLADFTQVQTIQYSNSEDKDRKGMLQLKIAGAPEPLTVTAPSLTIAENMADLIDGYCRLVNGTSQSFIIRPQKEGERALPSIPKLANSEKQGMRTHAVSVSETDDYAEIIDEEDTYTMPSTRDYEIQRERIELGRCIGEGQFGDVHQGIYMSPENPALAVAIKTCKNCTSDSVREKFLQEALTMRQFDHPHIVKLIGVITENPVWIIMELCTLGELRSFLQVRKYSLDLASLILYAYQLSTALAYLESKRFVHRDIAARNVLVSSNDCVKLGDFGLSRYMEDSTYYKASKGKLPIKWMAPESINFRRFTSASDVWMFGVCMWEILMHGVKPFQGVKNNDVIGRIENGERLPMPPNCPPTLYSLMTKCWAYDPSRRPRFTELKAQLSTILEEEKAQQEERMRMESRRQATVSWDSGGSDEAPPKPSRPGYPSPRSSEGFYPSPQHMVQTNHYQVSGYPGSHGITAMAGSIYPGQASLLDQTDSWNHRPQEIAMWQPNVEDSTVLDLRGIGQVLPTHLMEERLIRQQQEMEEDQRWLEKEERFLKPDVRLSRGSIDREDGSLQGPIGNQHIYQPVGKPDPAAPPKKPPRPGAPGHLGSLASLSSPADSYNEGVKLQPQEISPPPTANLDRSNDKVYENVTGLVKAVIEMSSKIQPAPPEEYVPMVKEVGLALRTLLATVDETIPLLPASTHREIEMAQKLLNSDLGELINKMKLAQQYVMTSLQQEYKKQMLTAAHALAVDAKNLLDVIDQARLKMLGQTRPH
Chain of Receptor tyrosine-protein kinase erbB-4 (Homo sapiens) (Q15303 whole entry): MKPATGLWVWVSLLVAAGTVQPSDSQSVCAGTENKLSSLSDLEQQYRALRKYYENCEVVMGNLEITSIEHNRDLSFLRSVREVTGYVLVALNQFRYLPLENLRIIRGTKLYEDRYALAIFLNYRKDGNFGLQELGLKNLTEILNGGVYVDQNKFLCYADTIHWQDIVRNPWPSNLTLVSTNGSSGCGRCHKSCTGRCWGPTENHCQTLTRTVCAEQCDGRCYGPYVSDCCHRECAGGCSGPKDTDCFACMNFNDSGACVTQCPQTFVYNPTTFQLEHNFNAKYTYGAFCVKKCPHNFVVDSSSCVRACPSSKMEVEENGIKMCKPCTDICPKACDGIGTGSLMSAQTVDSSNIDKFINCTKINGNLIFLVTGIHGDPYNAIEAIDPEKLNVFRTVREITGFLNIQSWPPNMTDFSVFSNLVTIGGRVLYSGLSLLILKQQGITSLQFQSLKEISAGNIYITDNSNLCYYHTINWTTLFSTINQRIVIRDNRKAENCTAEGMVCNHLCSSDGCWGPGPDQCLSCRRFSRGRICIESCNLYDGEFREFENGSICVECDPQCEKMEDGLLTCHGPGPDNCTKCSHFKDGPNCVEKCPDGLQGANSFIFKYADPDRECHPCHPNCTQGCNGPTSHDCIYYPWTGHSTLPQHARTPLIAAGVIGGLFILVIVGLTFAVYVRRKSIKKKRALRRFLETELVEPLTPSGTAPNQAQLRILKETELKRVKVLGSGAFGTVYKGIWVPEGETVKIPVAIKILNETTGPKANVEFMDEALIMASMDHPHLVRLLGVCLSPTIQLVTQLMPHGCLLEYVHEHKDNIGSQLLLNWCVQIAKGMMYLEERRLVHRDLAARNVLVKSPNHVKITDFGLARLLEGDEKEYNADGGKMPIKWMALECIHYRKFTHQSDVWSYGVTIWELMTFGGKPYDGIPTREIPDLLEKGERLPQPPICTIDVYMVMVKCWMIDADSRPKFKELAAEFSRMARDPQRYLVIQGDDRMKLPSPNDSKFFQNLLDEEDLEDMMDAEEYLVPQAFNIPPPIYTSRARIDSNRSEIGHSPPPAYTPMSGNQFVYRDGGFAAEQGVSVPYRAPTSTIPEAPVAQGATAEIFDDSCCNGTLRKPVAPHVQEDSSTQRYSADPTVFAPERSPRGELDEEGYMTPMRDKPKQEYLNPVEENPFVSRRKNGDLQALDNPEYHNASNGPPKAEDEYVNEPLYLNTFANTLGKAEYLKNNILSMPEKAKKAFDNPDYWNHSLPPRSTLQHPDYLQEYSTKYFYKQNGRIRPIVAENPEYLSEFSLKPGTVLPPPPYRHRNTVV

By residual activity is commonly meant the signal under treatment as a percentage of the control signal. Turning to `CC(C)c1nn(-c2c(Cl)cccc2Cl)c2nc(Cc3ccc(OCCO)cc3)[nH]c(=O)c12`, the residual activity in [1] was found to be 84%; in [2] it was 108%; in [3] it was 86%; in test [4], 76%; in test [5] it was 103%; in [6] it was 91%. Also, in test [7], the residual activity came to 109%.

Turning to `O=C1NC(=O)c2c1c1c3ccccc3[nH]c1n1cncc21`, the residual activity in test [1] was 74%; in test [8] it was 121% (inactive); in test [2] it was 97%; in [3] it was 82%; in test [4] it was 73%; in test [5], 87%. The residual activity is 73% in test [6] and 57% in [7].

As to `N#C/C(=C1/Nc2ccccc2S1)c1ccnc(NCCc2cccnc2)n1`, the residual activity in test [1] was 55%; in test [8], 141% (inactive); in [2], 74%; in test [3], 72%; in [4] it was 73%; in test [5], 88%. Further, the residual activity in test [6] came to 61%; in test [7], 100%.

In the case of `CCCC(=O)Oc1ccc2[nH]c(C(=O)c3cc4ccccc4[nH]3)cc2c1`, the residual activity is 108% in test [1]; 120% in test [9]; 131% in test [10]; 102% (inactive) in [8]; 92% in test [3]; 101% in test [4]. The results for the residual activity in test [5] and in test [6] were 81% and 95%, respectively.

For the compound `Cn1c2ccccc2c2c3c(c4c5ccccc5n(CCC#N)c4c21)CNC3=O`, the residual activity in test [1] was 63%; in [9], 116%; in test [10] it was 111%; in test [8], 105% (inactive); in test [2], 118%; in test [7] it was 33%.

Turning to `O=C1Cc2c([nH]c3ccc([N+](=O)[O-])cc23)-c2ccccc2N1`, the residual activity is 81% in [1]; 106% in test [9]; 107% in test [10]; 124% (inactive) in test [8]; 113% in test [2].

`O=C(c1ccccc1)c1ccc(N2CCOCC2)cc1O`: the residual activity in [1] was 95%; in [8], 115% (inactive); in test [3], 117%; in test [4], 116%; in test [5], 95%; in [6], 96%. The residual activity in [7] came to 139%.

For the compound `O=C(Nc1ccc(Cl)cc1)c1ccccc1NCc1ccncc1`, the residual activity is 125% in test [2], 117% in test [3], 131% in [4] and 143% in test [7].

In the case of `CCOC(=O)c1c(C)[nH]c(/C=C2\C(=O)Nc3ccccc32)c1C`, the residual activity in test [7] amounted to 133%.

`COc1ccc(COc2ccc(Cc3cnc(N)nc3N)cc2OC)cc1`: the residual activity in [9] was 108%; in test [10], 129%; in test [8], 114% (inactive); in test [2], 110%; in test [3], 99%; in [4], 113%. Further, the residual activity in [5] came to 99%; in test [6] it was 70%; in test [7], 115%.

For the compound `NCCNc1ncc(C(N)=O)c(Nc2cccc(C(F)(F)F)c2)n1`, the residual activity was 113% (inactive) in [8]; 111% in [2]; 102% in test [3]; 101% in test [4]; 75% in test [6]; 64% in test [7].

Consider `N#Cc1c(NC(=O)c2cccc3ccccc23)sc2c1CCCC2`, for which the figures for the residual activity in [1], in [3] and in test [6] were 95%, 90% and 94%, respectively.

Take `O=C1Nc2ccccc2/C1=C\c1c(Cl)[nH]c2ccccc12`: the residual activity in test [3] amounted to 117%; in test [4], 134%.

Consider `O=C1C(Cl)=C(N2C(=O)CCC2=O)C(=O)c2ccccc21`, for which the residual activity in test [1] was found to be 93%; in test [3], 93%; in test [4], 81%; in test [7] it was 93%.

Take `O=c1cc(N2CCOCC2)oc2c(-c3ccccc3)cccc12`: the results for the residual activity in [5] and in test [6] were 79% and 65%, respectively.

As for `O=c1c(-c2ccc(F)cc2)c(-c2ccncc2)[nH]n1-c1ccc(Cl)cc1`, the residual activity in test [9] was 121%; in test [6], 34%.

As to `Fc1ccc(-c2nc3n(c2-c2ccncc2)CCS3)cc1`, the residual activity in [10] came to 91%.
